In PubChem BioAssay:
Calls of active or inactive are those of the source.

Columns and labels:
[1] = small molecules captured by biotinylated probe aFSTL3 – biochemical, small-molecule microarray, fluorescence 635/667, stem cell growth factor project, primary screen (AID 1064); conditions: higher = more signal;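 further: measures binding of the biotinylated anti-FSTL3 antibody to printed compounds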
[2] = binders from COS7 lysate, DM2A8 probe, primary screen, torsin A project, cell lysate, small-molecule microarray, fluorescence 635/667 (AID 1065); conditions: higher = more signal, COS7 lysate expressing mutant human TOR1A
[3] = small molecules captured by biotinylated probe aFGF2 – biochemical, small-molecule microarray, fluorescence 635/667, stem cell growth factor project, primary screen (AID 1067); conditions: higher = more signal;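 further: measures binding of biotinylated aFGF2 protein to printed compounds on slides; z-score merges feature fluorescence and signal-to-noise across triplicate slides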
[4] = small molecules captured by biotinylated probe aFGF10 – biochemical, small-molecule microarray, fluorescence 635/667, stem cell growth factor project, primary screen (AID 1071); conditions: higher = more signal;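 further: score merges 667 nm spot intensity and signal to noise from triplicate slides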
[5] = target: Neurogenic locus notch homolog protein 2 (Homo sapiens) (UniProt Q04721); test: small molecules binding Notch2 protein – biochemical, small-molecule microarray, 635 nm fluorescence, stem cell growth factors, primary screen (AID 1073); conditions: higher = more signal
Neurogenic locus notch homolog protein 2 (Homo sapiens), sequence (Q04721 whole entry, looked up, canonical isoform): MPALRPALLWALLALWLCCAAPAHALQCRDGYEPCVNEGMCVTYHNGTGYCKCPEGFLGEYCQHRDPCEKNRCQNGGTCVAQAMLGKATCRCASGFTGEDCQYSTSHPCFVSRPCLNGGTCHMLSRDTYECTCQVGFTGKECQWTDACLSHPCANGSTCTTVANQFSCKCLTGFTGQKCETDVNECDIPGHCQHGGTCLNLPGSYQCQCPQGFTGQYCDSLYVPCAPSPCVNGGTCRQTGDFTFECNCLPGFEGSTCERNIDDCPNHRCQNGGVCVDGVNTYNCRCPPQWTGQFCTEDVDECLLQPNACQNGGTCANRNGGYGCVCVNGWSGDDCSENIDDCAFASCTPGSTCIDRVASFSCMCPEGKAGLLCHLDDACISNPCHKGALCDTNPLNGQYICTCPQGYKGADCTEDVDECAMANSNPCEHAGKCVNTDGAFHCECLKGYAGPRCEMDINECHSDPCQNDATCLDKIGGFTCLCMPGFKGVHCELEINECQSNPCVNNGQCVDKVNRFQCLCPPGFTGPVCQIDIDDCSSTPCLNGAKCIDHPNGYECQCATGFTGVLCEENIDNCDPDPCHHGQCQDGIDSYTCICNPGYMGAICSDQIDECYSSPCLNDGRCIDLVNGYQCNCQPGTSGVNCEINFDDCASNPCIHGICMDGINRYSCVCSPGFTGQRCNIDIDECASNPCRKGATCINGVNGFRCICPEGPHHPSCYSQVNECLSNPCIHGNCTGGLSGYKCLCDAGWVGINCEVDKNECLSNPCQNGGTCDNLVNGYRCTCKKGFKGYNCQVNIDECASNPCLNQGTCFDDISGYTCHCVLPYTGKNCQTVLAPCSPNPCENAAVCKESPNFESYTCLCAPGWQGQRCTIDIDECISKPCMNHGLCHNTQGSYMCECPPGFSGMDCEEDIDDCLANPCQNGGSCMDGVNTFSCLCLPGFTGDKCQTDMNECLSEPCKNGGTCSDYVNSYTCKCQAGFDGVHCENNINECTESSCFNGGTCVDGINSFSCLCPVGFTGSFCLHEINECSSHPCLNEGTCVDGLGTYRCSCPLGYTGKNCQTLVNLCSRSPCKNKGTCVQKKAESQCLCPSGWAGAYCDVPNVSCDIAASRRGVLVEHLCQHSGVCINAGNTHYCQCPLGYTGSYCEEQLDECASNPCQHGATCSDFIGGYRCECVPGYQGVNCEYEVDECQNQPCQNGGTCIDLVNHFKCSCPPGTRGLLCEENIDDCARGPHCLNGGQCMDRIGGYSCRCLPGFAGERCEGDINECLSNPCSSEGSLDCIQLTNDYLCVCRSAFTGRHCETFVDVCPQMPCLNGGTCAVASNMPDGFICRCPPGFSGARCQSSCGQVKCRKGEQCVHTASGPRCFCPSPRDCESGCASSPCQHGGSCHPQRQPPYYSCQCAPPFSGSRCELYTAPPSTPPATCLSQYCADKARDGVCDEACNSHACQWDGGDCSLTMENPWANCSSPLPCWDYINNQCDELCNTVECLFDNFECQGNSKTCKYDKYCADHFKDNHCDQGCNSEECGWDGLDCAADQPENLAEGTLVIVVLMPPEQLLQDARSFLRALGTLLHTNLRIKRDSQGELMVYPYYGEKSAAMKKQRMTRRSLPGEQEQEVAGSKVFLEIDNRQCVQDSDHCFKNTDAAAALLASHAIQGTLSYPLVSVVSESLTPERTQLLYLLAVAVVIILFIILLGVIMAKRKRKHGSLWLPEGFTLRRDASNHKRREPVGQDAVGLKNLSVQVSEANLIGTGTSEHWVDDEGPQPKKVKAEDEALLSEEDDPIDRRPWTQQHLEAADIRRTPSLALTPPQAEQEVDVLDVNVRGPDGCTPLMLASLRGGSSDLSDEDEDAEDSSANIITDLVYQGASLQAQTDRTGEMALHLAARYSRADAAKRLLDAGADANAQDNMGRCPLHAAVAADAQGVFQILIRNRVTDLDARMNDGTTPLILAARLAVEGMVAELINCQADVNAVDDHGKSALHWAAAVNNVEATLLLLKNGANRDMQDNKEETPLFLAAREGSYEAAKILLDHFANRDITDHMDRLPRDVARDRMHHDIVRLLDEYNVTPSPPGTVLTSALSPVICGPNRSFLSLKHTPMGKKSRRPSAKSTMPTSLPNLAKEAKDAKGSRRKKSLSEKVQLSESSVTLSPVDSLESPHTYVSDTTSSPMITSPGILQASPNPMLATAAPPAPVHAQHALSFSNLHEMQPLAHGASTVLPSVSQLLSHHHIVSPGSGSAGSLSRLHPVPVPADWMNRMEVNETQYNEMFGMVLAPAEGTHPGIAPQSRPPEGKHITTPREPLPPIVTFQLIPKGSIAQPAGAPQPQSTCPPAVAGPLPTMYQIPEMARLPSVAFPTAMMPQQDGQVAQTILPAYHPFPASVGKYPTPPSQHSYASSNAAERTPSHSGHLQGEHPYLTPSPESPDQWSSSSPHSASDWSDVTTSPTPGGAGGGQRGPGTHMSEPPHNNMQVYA

[6] = target: Pro-neuregulin-1, membrane-bound isoform (Homo sapiens) (UniProt Q02297); test: small molecules binding neuregulin-1 protein – biochemical, small-molecule microarray, fluorescence 635/667, psychiatric disease protein project, primary screen (AID 1075); conditions: NRG1 binding, 635 nm fluorescence, higher = more signal;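 further: score combines 667 nm spot fluorescence with signal to noise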
Pro-neuregulin-1, membrane-bound isoform (Homo sapiens), sequence (Q02297 whole entry, looked up, the tested form may be a part, canonical isoform): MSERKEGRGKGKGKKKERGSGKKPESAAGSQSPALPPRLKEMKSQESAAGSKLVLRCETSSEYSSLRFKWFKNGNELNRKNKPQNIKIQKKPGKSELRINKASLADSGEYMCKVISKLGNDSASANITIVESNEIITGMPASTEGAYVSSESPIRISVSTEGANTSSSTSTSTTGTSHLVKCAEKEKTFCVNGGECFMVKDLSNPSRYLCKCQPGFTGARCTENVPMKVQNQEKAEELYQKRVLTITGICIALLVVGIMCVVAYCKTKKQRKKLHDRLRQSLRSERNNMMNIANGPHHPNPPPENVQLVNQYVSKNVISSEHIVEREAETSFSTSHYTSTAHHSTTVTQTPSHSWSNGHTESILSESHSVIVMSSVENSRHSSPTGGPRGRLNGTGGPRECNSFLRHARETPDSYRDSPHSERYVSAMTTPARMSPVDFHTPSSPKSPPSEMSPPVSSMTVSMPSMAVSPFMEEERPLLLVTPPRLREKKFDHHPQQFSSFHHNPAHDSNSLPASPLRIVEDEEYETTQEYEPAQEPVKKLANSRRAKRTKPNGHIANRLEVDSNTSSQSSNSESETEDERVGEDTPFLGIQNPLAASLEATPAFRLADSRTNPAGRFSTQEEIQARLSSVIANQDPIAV

[7] = system: Neuregulin-1 EGF-like domain; test: small molecules binding NRG1 EGF domain – biochemical, small-molecule microarray, 635 nm fluorescence, primary screen (AID 1081); conditions: higher = more signal;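 further: binding of the protein to compounds printed on small-molecule microarray slides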
[8] = FRG1 expression reporter modulators in myotubes – cell-based, C2C12 myotubes, firefly/Renilla luciferase, luminescence, FRG1 inhibition for FSHD, primary screen (AID 1084); conditions: FRG1 promoter luciferase, higher = more signal, called active from +8 up or from −8 down
[9] = small molecules captured by biotinylated probe aFST – biochemical, small-molecule microarray, fluorescence 635/667, stem cell growth factor project, primary screen (AID 1086); conditions: higher = more signal;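 further: score merges 667 nm fluorescence with signal-to-noise of each printed compound spot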
[10] = binders of probe aHhip on microarray, primary screen, stem cell growth factor project, biochemical, small-molecule microarray, fluorescence 635/667 (AID 1087); conditions: higher = more signal;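 further: score merges spot fluorescence at 667nm with spot signal to noise ratio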

CCCNC(=O)OC[C@H]1O[C@H](CCON=C(C)CCN2CCCc3nc(C)c(C)cc32)C=C[C@@H]1Oc1ccc(OC)cc1
composite z-score [1]: -0.0324 | composite z-score [2]: -0.0773 | composite z-score [3]: -0.0611 | composite z-score [4]: 0.552 | composite z-score [5]: 0.661 | composite z-score [6]: 0.639 | composite z-score [7]: 0.685 | z-score [8]: -0.46 (inactive) | composite z-score [9]: 0.504 | composite z-score [10]: -0.0994

C[C@@H]1CC[C@H]2C(=O)O[C@@H](Cc3ccccc3)CN2[C@H]1c1ccc(Br)cc1
composite z-score [1]: -0.395 | composite z-score [2]: 0.207 | composite z-score [3]: -0.185 | composite z-score [4]: -0.112 | composite z-score [5]: 0.526 | composite z-score [6]: 0.649 | composite z-score [7]: 0.408 | z-score [8]: -0.205 (inactive) | composite z-score [9]: 0.384 | composite z-score [10]: -0.201

C=C(C)C(=O)OCC1CN2[C@@H](CC[C@@H](C)[C@@H]2c2ccc(Br)cc2)C(=O)O1 (stereo not given in full)
composite z-score [1]: -0.393 | composite z-score [2]: 0.0802 | composite z-score [3]: -0.15 | composite z-score [4]: 0.2 | composite z-score [5]: 0.331 | composite z-score [6]: -0.0076 | composite z-score [7]: 0.546 | z-score [8]: 1.11 (inactive) | composite z-score [9]: 0.444 | composite z-score [10]: -0.21

CC(=O)O[C@H]1C2=CO[C@H](C)[C@H]3[C@H]4C5=C([C@H](O)[C@H]6O[C@H]6C5=O)[C@H](OC4C)[C@@]23C(=O)[C@@H]2O[C@@H]21 (stereo not given in full)
composite z-score [1]: -0.186 | composite z-score [2]: 0.0382 | composite z-score [3]: -0.0724 | composite z-score [4]: 0.705 | composite z-score [5]: 0.673 | composite z-score [6]: 0.435 | composite z-score [7]: 1.01 | z-score [8]: -3.35 (inactive) | composite z-score [9]: 0.163 | composite z-score [10]: 0.154

CCOC(=O)[C@H](CC(C)C)NC(=O)CCC1CC(OC(=O)NCCc2ccc(F)cc2)CC2(CCCC(COC(=O)NCC(c3ccccc3)c3ccccc3)O2)O1 (stereo not given in full)
composite z-score [1]: -0.65 | composite z-score [2]: 0.149 | composite z-score [3]: -0.136 | composite z-score [4]: 0.433 | composite z-score [5]: 0.787 | composite z-score [6]: 0.221 | composite z-score [7]: 1.12 | z-score [8]: 2.36 (inactive) | composite z-score [9]: 0.0026 | composite z-score [10]: -0.236

COc1ccc(O[C@H]2C=C[C@@H](c3ccccc3)O[C@@H]2CON=C(C)CCC(=O)OC[C@H]2O[C@H](c3ccccc3)C=C[C@@H]2Oc2ccc(OC)cc2)cc1
composite z-score [1]: 0.0321 | composite z-score [2]: -0.543 | composite z-score [3]: -0.141 | composite z-score [4]: 0.0207 | composite z-score [5]: -1.5 | composite z-score [6]: -0.496 | composite z-score [7]: -1.1 | z-score [8]: 0.634 (inactive) | composite z-score [9]: -0.677 | composite z-score [10]: -0.0994

CC(=O)OC[C@H]1O[C@H](C#Cc2ccccc2)C=C[C@@H]1OC(C)=O
composite z-score [1]: -0.306 | composite z-score [2]: -0.0613 | composite z-score [3]: -0.0474 | composite z-score [4]: 0.346 | composite z-score [5]: 0.32 | composite z-score [6]: 0.232 | composite z-score [7]: -0.11 | z-score [8]: -0.284 (inactive) | composite z-score [9]: 0.0157 | composite z-score [10]: 0.281

CC(C)=CCCC(C)=CCON=C1C[C@@H](O)[C@@H](O)[C@@H]2[C@@H]3C(=O)N(C[C@@H]4CCCO4)C(=O)[C@@H]3CC[C@H]12
composite z-score [1]: -0.532 | composite z-score [2]: 1.78 | composite z-score [3]: -0.142 | composite z-score [4]: 0.508 | composite z-score [5]: 0.583 | composite z-score [6]: 0.447 | composite z-score [7]: 1.05 | z-score [8]: -0.0588 (inactive) | composite z-score [9]: 0.417 | composite z-score [10]: -0.0645
